From PubChem BioAssay (Tox21)
Values without a mark were called inactive. Inconclusive results are not listed. A call without a number means that no potency is given here. Activity calls are given as the source filed them. Unless noted, calls follow the shape of the dose curve; as a rule, active = well fitted curve in the direction sought with a large enough effect in the repeat runs; inconclusive = weak or mixed curves; inactive = no such curve, though single readings can be large; an effect the other way counts as inactive or inconclusive.

Experiments:
[1] = qHTS assay to test for compound auto fluorescence at 535 nm (green) in HEK293 cells (AID 720680)
[2] = qHTS assay to test for compound auto fluorescence at 460 nm (blue) in HEK293 cell free culture (AID 720681)
Outline: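 Blue fluorescence (Ex 405/Em 460 nm, triamterene-equivalent) was read immediately after pin transfer of compound or DMSO into medium (DMEM, 10% FBS) without cells.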

[3] = qHTS assay to test for compound auto fluorescence at 535 nm (green) in HEK293 cell free culture (AID 720682)
Outline: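 Cell-free medium (DMEM, 10% FBS) receives compound or DMSO by pintool. Plate read directly at Ex 485/Em 535 nm. Signal converted to fluorescein equivalency.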

[4] = qHTS assay to test for compound auto fluorescence at 590 nm (red) in HEK293 cell free culture (AID 720683)
Outline: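 Red-channel autofluorescence of compounds in culture medium (DMEM, 10% FBS), no cells, measured at 540/590 nm. Rose Bengal sodium is the reference fluorophore for equivalence.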

[5] = qHTS assay to test for compound auto fluorescence at 590 nm (red) in HepG2 cell free culture (AID 720684)
Outline: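 Plate contents were MEM with 10% FBS plus test compound or DMSO, no cells. Fluorescence was recorded with 540 nm excitation and 590 nm emission.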

[6] = qHTS assay to test for compound auto fluorescence at 460 nm (blue) in HepG2 cell free culture (AID 720685)
Outline: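 Compound (23 nL) or DMSO pinned into cell-free MEM with 10% FBS; blue fluorescence read at 405/460 nm excitation/emission, expressed as auto-fluorescence equivalency to triamterene.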

[7] = qHTS assay to test for compound auto fluorescence at 535 nm (green) in HepG2 cell free culture (AID 720686)
[8] = qHTS assay to test for compound auto fluorescence at 460 nm (blue) in HepG2 cells (AID 720687)
Outline: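 Blue-channel autofluorescence (Ex/Em 405/460 nm, triamterene-equivalent) was measured after 1 hr compound exposure at 37 C, 5% CO2. Cells were HepG2, plated overnight at 37 C in MEM plus 10% FBS.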

[9] = target: Glucocorticoid receptor (Homo sapiens) (UniProt P04150); assay: qHTS assay to identify small molecule agonists of the glucocorticoid receptor (GR) signaling pathway (AID 720691; active = well fitted activation curve with a large enough effect in the signal ratio in the repeat runs, not every such curve was filed as active; the % refers to the signal ratio); conditions: GR-bla HeLa, beta-lactamase reporter ratio, 18 h; activation: at 62.4 µM (top of the series)
Sequence of Glucocorticoid receptor (Homo sapiens) (P04150 whole entry, looked up): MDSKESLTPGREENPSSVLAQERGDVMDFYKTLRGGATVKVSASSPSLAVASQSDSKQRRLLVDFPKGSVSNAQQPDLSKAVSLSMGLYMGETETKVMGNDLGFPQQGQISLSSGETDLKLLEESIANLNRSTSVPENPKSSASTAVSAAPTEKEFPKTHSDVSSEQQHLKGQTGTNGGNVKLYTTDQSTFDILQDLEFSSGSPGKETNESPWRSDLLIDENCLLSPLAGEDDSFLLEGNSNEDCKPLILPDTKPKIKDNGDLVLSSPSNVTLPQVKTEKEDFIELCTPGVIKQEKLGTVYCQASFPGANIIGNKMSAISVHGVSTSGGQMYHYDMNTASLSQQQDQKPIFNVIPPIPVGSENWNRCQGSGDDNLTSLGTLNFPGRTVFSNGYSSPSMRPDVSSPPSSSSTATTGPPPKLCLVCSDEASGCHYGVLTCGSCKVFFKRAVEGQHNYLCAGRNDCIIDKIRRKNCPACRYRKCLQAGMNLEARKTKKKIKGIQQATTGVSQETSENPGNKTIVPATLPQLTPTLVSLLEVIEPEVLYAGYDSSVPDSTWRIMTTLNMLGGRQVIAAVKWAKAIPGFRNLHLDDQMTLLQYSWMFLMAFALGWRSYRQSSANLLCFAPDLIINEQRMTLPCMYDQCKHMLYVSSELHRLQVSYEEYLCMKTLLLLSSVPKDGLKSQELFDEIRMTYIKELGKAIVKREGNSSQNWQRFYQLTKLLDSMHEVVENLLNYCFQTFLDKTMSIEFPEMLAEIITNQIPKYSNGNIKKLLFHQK
Outline: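 Beta-lactamase reporter activity, read as fluorescence intensity, was measured in GR-bla HeLa cells exposed to compounds for 18 h at 37 C and then loaded with LiveBLAzer B/G FRET substrate for 2 h at room temperature.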

[10] = target: Glucocorticoid receptor (Homo sapiens) (UniProt P04150); assay: qHTS assay to identify small molecule antagonists of the glucocorticoid receptor (GR) signaling pathway (AID 720692; active = well fitted inhibition curve with a large enough effect in the signal ratio in the repeat runs, not every such curve was filed as active; the % refers to the signal ratio; also: potency is read from the fitted curve at half-maximal effect)
Outline: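 Fluorescence from cleaved LiveBLAzer B/G FRET substrate reports GRE-driven beta-lactamase in HeLa cells; compounds are tested against 5 nM dexamethasone (final) over 18 h at 37 C, substrate incubation 2 h at room temperature.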

[11] = qHTS assay to identify small molecule antagonists of the glucocorticoid receptor (GR) signaling pathway - cell viability counter screen (AID 720693); also: nearly all actives have a fitted effect of over 55% in size
[12] = qHTS assay for identifying genotoxic compounds that show differential cytotoxicity against isogenic chicken DT40 cell lines with known DNA damage response pathways - wild type cell line (AID 743012); also: nearly all actives have a fitted effect of over 60% in size; also: potency is read from the fitted curve at half-maximal effect
Outline: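 Quantitative HTS on parental DT40 cells: 40 h compound treatment at 37 C/5% CO2, with viability then determined by CellTiter-Glo luminescence. Values serve as the DNA repair-proficient reference for differential cytotoxicity.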

[13] = qHTS assay for identifying genotoxic compounds that show differential cytotoxicity against isogenic chicken DT40 cell lines with known DNA damage response pathways - Rev3 mutant cell line (AID 743014); also: nearly all actives have a fitted effect of over 55% in size; also: potency is read from the fitted curve at half-maximal effect
[14] = qHTS assay for identifying genotoxic compounds that show differential cytotoxicity against isogenic chicken DT40 cell lines with known DNA damage response pathways - Rad54/Ku70 mutant cell line (AID 743015); also: nearly all actives have a fitted effect of over 60% in size; also: potency is read from the fitted curve at half-maximal effect
[15] = qHTS assay to identify small molecule antagonists of the androgen receptor (AR) signaling pathway - cell viability counter screen (AID 743033; also: nearly all actives have a fitted effect of over 45% in size)
[16] = qHTS assay to identify small molecule antagonists of the androgen receptor (AR) signaling pathway using the MDA cell line - cell viability counter screen (AID 743041; also: nearly all actives have a fitted effect of over 45% in size)
Outline: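 R1881-driven MDA-kb2 AR-luc cells, 3,000/well, were dosed with library compounds for 16 h; cell health came from CellTiter-Fluor fluorescence in the reporter wells.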

[17] = qHTS assay to identify small molecule antagonists of the thyroid receptor (TR) signaling pathway - cell viability counter screen (AID 743064); also: nearly all actives have a fitted effect of over 50% in size; also: potency is read from the fitted curve at half-maximal effect
Outline: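 GH3.TRE-Luc cells, 4 h pre-plating; cpd + T3 1 nM final; 37 °C 23.5 h; CellTiter-Fluor 30 min; fluorescence read.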

[18] = target: Androgen receptor (Homo sapiens) (UniProt P10275); assay: qHTS assay to identify small molecule agonists of the androgen receptor (AR) signaling pathway using the MDA cell line (AID 743040; also: nearly all actives have a fitted effect of over 20% in size)
Sequence of Androgen receptor (Homo sapiens) (P10275 whole entry, looked up): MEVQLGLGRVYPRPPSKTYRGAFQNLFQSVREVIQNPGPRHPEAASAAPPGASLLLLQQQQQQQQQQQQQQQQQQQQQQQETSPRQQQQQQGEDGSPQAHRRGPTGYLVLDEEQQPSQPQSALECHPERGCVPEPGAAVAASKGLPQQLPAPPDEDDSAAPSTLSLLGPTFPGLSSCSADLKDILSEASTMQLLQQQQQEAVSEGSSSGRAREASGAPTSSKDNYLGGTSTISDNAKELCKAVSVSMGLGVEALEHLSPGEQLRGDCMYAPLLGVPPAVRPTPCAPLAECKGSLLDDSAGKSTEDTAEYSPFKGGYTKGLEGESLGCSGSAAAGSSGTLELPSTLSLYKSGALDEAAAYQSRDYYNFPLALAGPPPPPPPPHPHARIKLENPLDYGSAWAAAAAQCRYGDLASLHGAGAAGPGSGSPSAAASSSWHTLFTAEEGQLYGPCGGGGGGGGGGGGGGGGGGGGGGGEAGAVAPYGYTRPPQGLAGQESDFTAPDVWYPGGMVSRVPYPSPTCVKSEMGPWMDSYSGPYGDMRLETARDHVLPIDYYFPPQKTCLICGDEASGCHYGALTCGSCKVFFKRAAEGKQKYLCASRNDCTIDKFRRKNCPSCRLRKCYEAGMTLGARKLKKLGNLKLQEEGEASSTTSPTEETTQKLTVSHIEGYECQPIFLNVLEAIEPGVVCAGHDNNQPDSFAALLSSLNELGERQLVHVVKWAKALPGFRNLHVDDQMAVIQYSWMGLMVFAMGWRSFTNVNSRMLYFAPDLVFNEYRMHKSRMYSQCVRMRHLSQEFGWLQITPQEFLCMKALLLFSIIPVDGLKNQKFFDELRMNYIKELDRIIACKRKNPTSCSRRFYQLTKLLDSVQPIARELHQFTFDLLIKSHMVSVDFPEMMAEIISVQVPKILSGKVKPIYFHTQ
Outline: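 After a 5 h incubation at 37C and 0% CO2, MDA-kb2 reporter cells were dosed with compounds in DMSO and kept 16 h under the same conditions. Luciferase activity was then read as luminescence with ONE-Glo.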

[19] = target: Androgen receptor (Homo sapiens) (UniProt P10275); assay: qHTS assay to identify small molecule antagonists of the androgen receptor (AR) signaling pathway using the MDA cell line (AID 743042; also: nearly all actives have a fitted effect of over 55% in size)
Outline: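 Antagonist mode: compounds plus R1881 agonist added to MDA-kb2 AR-luc cells, incubated 16 h at 37C. Luciferase reporter luminescence quantified, with multiplexed CellTiter-Fluor readout for cell viability.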

[20] = target: Androgen receptor (Homo sapiens) (UniProt P10275); assay: qHTS assay to identify small molecule antagonists of the androgen receptor (AR) signaling pathway (AID 743035; active = well fitted inhibition curve with a large enough effect in the signal ratio in the repeat runs, not every such curve was filed as active; the % refers to the signal ratio)
Outline: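 Cell line: GeneBLAzer AR-UAS-bla GripTite (HEK293). Stimulus: R1881 added after compound. Exposure: 16 h, 37C, 5% CO2. Readout: LiveBLAzer B/G FRET fluorescence after 2 h at room temperature.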

SMILES | outcome [1] | Potency [2] | outcome [3] | outcome [4] | outcome [5] | Potency [6] | Potency [7] | Potency [8] | Potency [9] | Potency [10] | Potency [11] | Potency [12] | Potency [13] | Potency [14] | Potency [15] | Potency [16] | Potency [17] | outcome [18] | Potency [19] | Potency [20]
COc1nc(C)nc(NC(=O)NS(=O)(=O)c2ccccc2Cl)n1 | inactive | inactive | inactive | inactive | inactive | inactive | inactive | inactive | inactive | inactive | inactive | inactive | inactive | inactive | inactive | inactive | inactive |  |  | 
O=c1c2ccccc2c(=O)c2c1cc(Cl)c1[nH]c3c([nH]c12)c(Cl)cc1c(=O)c2ccccc2c(=O)c13 | inactive | inactive | inactive | inactive | inactive | inactive | inactive | inactive | inactive | inactive | inactive | inactive | inactive | inactive | inactive | inactive | inactive |  |  | 
O=[N+]([O-])c1ccc(CCl)cc1 | inactive | inactive | inactive | inactive | inactive | inactive | inactive | inactive | inactive | inactive | inactive |  | inactive | inactive | inactive | inactive | inactive |  |  | 
Cc1ccccc1OP(=O)(Oc1ccccc1C)Oc1ccccc1C | inactive | inactive | inactive | inactive | inactive | inactive | inactive | inactive | inactive | 27.6 µM (active) | inactive |  | 54.7 µM (active) | 30.8 µM (active) | inactive | inactive | 54.7 µM (active) | inactive | inactive | 
ClCBr | inactive | inactive | inactive | inactive | inactive | inactive | inactive | inactive | inactive |  | inactive | inactive | inactive | inactive | inactive | inactive | inactive |  |  | 
C[C@H]1[C@H](c2ccc(Cl)cc2)SC(=O)N1C(=O)NC1CCCCC1 | inactive | inactive | inactive | inactive | inactive | inactive | inactive | inactive | inactive |  | inactive |  |  |  | inactive | inactive |  | inactive |  | 
CC1(C)[C@H](/C=C2\CCSC2=O)[C@@H]1C(=O)OCc1coc(Cc2ccccc2)c1 | inactive | inactive | inactive | inactive | inactive | inactive | inactive | inactive | inactive |  | inactive | 6.86 µM (active) | 5.45 µM (active) | 10.9 µM (active) | inactive | inactive |  |  |  | 
Cc1cnc2c(C(=O)O)c(Cl)ccc2c1 | inactive | inactive | inactive | inactive | inactive | inactive | inactive | inactive | inactive | inactive | inactive |  | inactive | inactive | inactive | inactive | inactive |  |  | 
CCCCC(CC)COC(=O)c1ccccc1C(=O)OCC(CC)CCCC (stereo not drawn) | inactive | inactive | inactive | inactive | inactive | inactive | inactive | inactive | inactive |  |  |  |  | inactive | inactive |  |  |  |  | 
CC(Cl)CCl (stereo not drawn) | inactive | inactive | inactive | inactive | inactive | inactive | inactive | inactive | inactive | inactive | inactive | inactive | inactive | inactive | inactive | inactive | inactive |  |  | 
CCOC(=O)Cc1ccccc1 | inactive | inactive | inactive | inactive | inactive | inactive | inactive | inactive | inactive | inactive | inactive | inactive | inactive | inactive | inactive | inactive | inactive | inactive | inactive | inactive
c1ccc2nc(N3CCNCC3)ccc2c1 | inactive | inactive | inactive | inactive | inactive | inactive | inactive | inactive | inactive | inactive | inactive | 29.8 µM (active) |  |  | inactive | inactive | 29.8 µM (active) |  |  | 
COc1cnc(OC)n2nc(NS(=O)(=O)c3c(OCC(F)F)cccc3C(F)(F)F)nc12 | inactive | inactive | inactive | inactive | inactive | inactive | inactive | inactive | inactive | inactive | inactive | inactive | inactive | inactive | inactive | inactive | inactive |  |  | 
CCCCCCCc1ccc(O)cc1 | inactive | inactive | inactive | inactive | inactive | inactive | inactive | inactive | inactive |  |  | 21.7 µM (active) | 19.3 µM (active) |  | inactive | inactive |  | inactive | inactive | 
N#CSCc1ccccc1 | inactive | inactive | inactive | inactive | inactive | inactive | inactive | inactive | inactive |  | inactive |  | inactive | inactive | inactive | inactive | inactive |  |  | 
